± gives the standard deviation of the averaged measurements.
Key:
Details in all cases: concentration: 10 µM; 24 h
[1] = tested on: HCC1569; assay: cell number relative to DMSO (% of DMSO); higher = more cells (less growth inhibition / toxicity)
Summary of the method: (§1)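 Compounds were applied at 10 µM for 24 h at 37 °C, in triplicate, to HCC1569 and TDF cells. The cells were then fixed and stained for H1.0, and nuclei were counterstained with DAPI. Nuclear H1.0 intensity or cell number is reported relative to the plate control as a percent, taking the median of replicates. Smoothing for positional effects was applied to HCC1569 values only.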

[2] = tested on: TDF; assay: as above
Summary of the method: as §1

[3] = tested on: TDF; assay: H1.0 immunofluorescence intensity relative to DMSO (% of DMSO); higher = stronger H1.0 induction, active = 120 or more
Summary of the method: as §1

[4] = tested on: HCC1569; assay: H1.0 immunofluorescence intensity relative to DMSO (% of DMSO); higher = stronger H1.0 induction, active = 140 or more
Summary of the method: as §1
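Throughout, for H1.0 immunofluorescence intensity relative to DMSO: TDF is a line of transformed human dermal fibroblasts of mesenchymal origin.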
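Throughout, for cell number relative to DMSO: TDF denotes transformed human dermal fibroblasts of mesenchymal origin.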

SMILES	cell number [1]	cell number [2]	H1.0 immunofluorescence intensity [3]	H1.0 immunofluorescence intensity [4]
C[N+]1(C)CCCC1C(=O)[O-].Cl (stereo unspecified)	96.1	115	95.9 (inactive)	109 (inactive)
O=C(O)C=CC(=O)O.c1cnc(N2CCN(Cc3ccc4c(c3)OCO4)CC2)nc1 [Piribedil maleate]	101	116	93.8 (inactive)	79.7 (inactive)
COCC(=O)NCC=Cc1ccc2ncnc(Nc3ccc(Oc4ccc(C)nc4)c(C)c3)c2c1	76.8	94.9	98.3 (inactive)	158 (active)
CC(C)(C#N)c1ccc(N2C(=O)OCc3cnc4ccc(-c5cnc6ccccc6c5)cc4c32)cc1	59.8	44.1	101 (inactive)	206 (active)
NC(Cc1ccc(O)c(O)c1)C(=O)O (stereo unspecified) [Levodopa]	96.9	102	93.3 (inactive)	96.9 (inactive)
Clc1ccc(Nc2nnc(Cc3ccncc3)c3ccccc23)cc1 [Vatalanib]	103	103	97.2 (inactive)	105 (inactive)
NS(=O)(=O)c1cc2c(cc1Cl)NCNS2(=O)=O [Hydrochlorothiazide]	105	107	90.9 (inactive)	89.9 (inactive)
COc1cc(C2c3cc4c(cc3C(OC3OC5COC(C)OC5C(O)C3O)C3COC(=O)C23)OCO4)cc(OC)c1O (stereo unspecified) [Etoposide]	74.1 ± 1.6	42.1 ± 4.8	125 (active)	95.1 (inactive)
Nc1nnc(-c2cccc(Cl)c2Cl)c(N)n1 [Lamotrigine]	99.6 ± 2.1	105 ± 2	87.7 (inactive)	101 (inactive)
NC1CCN(c2nc3c(cc2F)c(=O)c(C(=O)O)cn3-c2ccc(F)cc2F)C1 (stereo unspecified) [Tosufloxacin]	106	102	105 (inactive)	104 (inactive)
C=C1C(=O)OC2C1CCC(C)=CCCC1(C)OC21 (stereo unspecified) [Parthenolide]	65.2 ± 7.3	50.3 ± 3.6	119 (inactive)	149 (active)
Nc1nc(OCc2ccccc2)c2[nH]cnc2n1 [O6-benzylguanine]	102	96.6	101 (inactive)	95.8 (inactive)
OCc1ccc(-c2nn(Cc3ccccc3)c3ccccc23)o1	102	106	98.9 (inactive)	106 (inactive)
Cl.Cl.c1ccc2c3c([nH]c2c1)C1C2CCC(C4CCCNC42)N1CC3 (stereo unspecified)	99.8	100	97.2 (inactive)	101 (inactive)
Cc1nc2sccn2c(=O)c1CCN1CCC(=C(c2ccc(F)cc2)c2ccc(F)cc2)CC1 [Ritanserin]	101	111	88.8 (inactive)	105 (inactive)
CCCCCCCCCCCCCCSCC(=O)O [Tetradecylthioacetic acid]	104	107	85.8 (inactive)	102 (inactive)
Cc1[nH]c2ccccc2c1CCNC(=O)c1cccs1 [N-[2-(2-methyl-1H-indol-3-yl)ethyl]-2-thiophenecarboxamide]	102	95.5	97.1 (inactive)	92.8 (inactive)
O=c1sn(-c2cccc3ccccc23)c(=O)n1Cc1ccccc1 [4-benzyl-2-(1-naphthyl)-1,2,4-thiadiazolidine-3,5-dione]	94.9	90.9	101 (inactive)	98.8 (inactive)
CCCn1c(=O)c2[nH]c(-c3ccc(OCC(=O)NCCN)cc3)nc2n(CCC)c1=O [Xanthine amine congener]	97.6	104	98 (inactive)	110 (inactive)
Cc1cc(Nc2ncc3cc(-c4c(Cl)cccc4Cl)c(=O)n(C)c3n2)ccc1F	36.3	7.32	201 (active)	187 (active)
Cc1cc(Nc2nc(NC(C)c3ccc(F)cc3)c(C#N)cc2F)n[nH]1 (stereo unspecified)	51.8	28	167 (active)	146 (active)
Cc1c(O)cc2c(c1C)OC(C)(CCCC(C)CCCC(C)CCCC(C)C)CC2 [D-γ-Tocopherol]	100	98.7	98.5 (inactive)	102 (inactive)
O=C1c2c(O)cc(O)cc2OC(c2ccc(O)c(O)c2)C1O (racemic)	108	109	87.5 (inactive)	103 (inactive)
CC(CN(C)C)CN1c2ccccc2CCc2ccccc21.O=C(O)C=CC(=O)O (stereo unspecified) [Trimipramine maleate]	106	106	102 (inactive)	109 (inactive)
CCC1(O)CC2CN(CCc3c([nH]c4ccccc34)C(C(=O)OC)(c3cc4c(cc3OC)N(C=O)C3C(O)(C(=O)OC)C(OC(C)=O)C5(CC)C=CCN6CCC43C65)C2)C1.O=S(=O)(O)O (stereo unspecified) [Vincristine sulfate]	57.3 ± 1	9.46 ± 1.6	167 (active)	151 (active)

SMILES	cell number [1]	cell number [2]	H1.0 immunofluorescence intensity [3]	H1.0 immunofluorescence intensity [4]
COc1ccc(CC(=O)NC(N=C(NC#N)Nc2cccc3ncccc23)C(C)(C)C)cc1OC (stereo unspecified)	99.9	107	93.5 (inactive)	96.8 (inactive)
COc1ncnc(NS(=O)(=O)c2ccc(N)cc2)c1OC [Sulfadoxine]	104	97.4	91.9 (inactive)	89.2 (inactive)
C#CC1(O)CCC2C3C(C)CC4=C(CCC(=O)C4)C3CCC21C (stereo unspecified) [Tibolone]	100	96.7	102 (inactive)	110 (inactive)
O=C(O)c1ccc(O)c(O)c1 [Protocatechuic acid]	100	106	91.4 (inactive)	91.3 (inactive)
CCOC(=O)OC(C)OC1=C(C(=O)Nc2ccccn2)N(C)S(=O)(=O)c2ccccc21 (stereo unspecified) [Ampiroxicam]	105	94.9	99.6 (inactive)	116 (inactive)
O=C(O)Cc1nn(Cc2nc3cc(C(F)(F)F)ccc3s2)c(=O)c2ccccc12	98.1	90.1	93.4 (inactive)	97.7 (inactive)
CCCCCC=CCC=CCC1OC1CC=CCCCC(=O)O (stereo unspecified) [8,9-Epoxyeicosatrienoic acid]	103	101	97.7 (inactive)	104 (inactive)
COc1ccc(Cl)cc1NC(=O)Nc1cc(C)nc2ccccc12 [N-(5-Chloro-2-methoxyphenyl)-N'-(2-methyl-4-quinolinyl)urea]	90	103	104 (inactive)	148 (active)
CC(C=CC1=C(C)CCCC1(C)C)=CC=CC(C)=CC(=O)Nc1ccc(O)cc1 [Retinoic acid p-hydroxyanilide]	42.9	85.3	100 (inactive)	185 (active)
CC12CCC(=O)C=C1CCC1C2CCC2(C)C1CCC2(O)C(=O)CO (stereo unspecified) [Cortexolone]	98.2	99.3	90.2 (inactive)	96.2 (inactive)
NC(=S)NN=Cc1ncccc1N [3-amino-2-pyridinecarbaldehyde thiosemicarbazone]	77.2	41.7	113 (inactive)	99.1 (inactive)
CCCCCC=CCC=CCC=CCC=CCCCC(=O)C(F)(F)F	104	96.7	95.3 (inactive)	95.1 (inactive)
COc1cc(=O)n(C)c2c(OCC(O)C(C)(C)O)cccc12 (stereo unspecified) [Foliosidine]	103	112	93.5 (inactive)	93.7 (inactive)
O=C(O)CCCc1c[nH]c2ccccc12 [Indole-3-butyric acid]	104	99	98.4 (inactive)	86.6 (inactive)
CC1(C)CCCC(C)(C2CCC3(C)C2C(O)CC2C4(C)CCC(O)C(C)(C)C4CCC23C)O1 (stereo unspecified) [Panaxadiol]	105	103	91.8 (inactive)	93.6 (inactive)
O=C1NC(=O)C(=Cc2cccc(C(F)(F)F)c2)S1 [PIM1/2 Kinase Inhibitor V]	102	103	102 (inactive)	108 (inactive)
CCOc1nc(NC(=O)Cc2cc(OC)ccc2OC)cc(N)c1C#N [JNK Inhibitor VIII]	97.9	104	92.7 (inactive)	120 (inactive)
CCCCCCCCCCCC=CCCCCC(=O)O [6(Z)-Octadecenoic acid]	100	99.9	101 (inactive)	97.5 (inactive)
Cl.Oc1ccc(Nc2nc(-c3ccc(Cl)cc3)cs2)cc1 [Sphingosine Kinase Inhibitor]	69.3	75.1	110 (inactive)	193 (active)
COC(=O)Nc1nc2ccc(C(=O)c3cccs3)cc2[nH]1 [Nocodazole]	59.5	10.9	157 (active)	136 (inactive)
CC(C(O)c1ccc(O)cc1)N1CCC(Cc2ccccc2)CC1.CC(C(O)c1ccc(O)cc1)N1CCC(Cc2ccccc2)CC1.O=C(O)C(O)C(O)C(=O)O (stereo unspecified) [Ifenprodil tartrate]	101	108	100 (inactive)	96.7 (inactive)
O=[NH+]C=C1C=CN(CN2C=CC(=C[NH+]=O)C=C2)C=C1.[Br-].[Br-] [1,1'-methylenebis(4-(nitrosomethyl)pyridinium) bromide]	105	99	89.7 (inactive)	93.7 (inactive)
CC(=O)SCC[N+](C)(C)C.[Cl-] [Acetylthiocholine chloride]	102	111	89.2 (inactive)	92.5 (inactive)
OCc1c[nH]c2ccccc12 [Indole-3-carbinol]	97.5	109	102 (inactive)	110 (inactive)

— the supplement of paper PMC7156485
